Compound activity: PubChem BioAssay, several laboratories
An excerpt weighted towards active compounds, which were near 3% of everything screened.
HIF-2a block = blocks HIF-2a reporter activity | 786-0 RCC cells HIF-2a reporter, luciferase luminescence, overnight | inhibition, % at 18.8 µM | 360,000 tested, 0.72% active | AID 624352;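 active means inhibition of the luminescence signal of 40% or more relative to plate controls, in a single-dose primary screen at 18.75 µM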
TRPM1 prom inh = reduces MITF-dependent TRPM1 promoter luciferase signal; SK-MEL-5 TRPM1 promoter luciferase, 24 h; inhibition, % at 12.5 µM; 330,000 tested, 0.83% active;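 active means mean inhibition across replicates of 60% or more, whatever share of single replicates reaches that level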
EBV LMP1 NFkB = reduces LMP1-driven NF-kappaB luciferase signal; LMP1-induced NF-kappaB luciferase reporter cells, luminescence; inhibition, % at 12.5 µM; 350,000 tested, 0.69% active; AID 504558; in the data active means inhibition above about 41%
CF NFkB inh = blocks PAF-induced NF-kB reporter in cystic fibrosis cells; inhibition, % at 5 µM; KKLEB NF-kB-GFP reporter, GFP fluorescence overnight; AID 588850; 360,000 tested, 0.86% active;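 active means at least 50% inhibition at 5 µM, scaled per plate between neutral and stimulator controls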;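 further: PAF is a Pseudomonas aeruginosa culture filtrate used as stimulus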
Peg3 prom inh-1 = reduces Peg3 promoter-driven luciferase expression in HeLa. inhibition, % at 20 µM. HeLa PEG-Prom luciferase reporter, luminescence, overnight. AID 588405. 360,000 tested, 1.7% active;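 active means inhibition of at least 50% at 20 µM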
KKLEB cytotox = CF airway cell cytotoxicity counter-screen | KKLEB CF airway cells viability, ATPlite luminescence, overnight; hits give low values; cells stimulated with P. aeruginosa culture filtrate | activity change (cytotoxicity), % at 5 µM | 360,000 tested, 0.36% active;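 active means corrected activity change at or below -50% at 5 µM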
Peg3 prom inh-2 = Peg3 promoter inhibition confirmation; 1,300 tested, 84% active; inhibition, % at 20 µM; shares compounds with Peg3 prom inh-1; HeLa PEG-Prom luciferase reporter, luminescence, overnight;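 active means at 20 µM dose, 40% or more inhibition averaged across four replicates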
Large screens that a line does not name were inactive (follow-up assays come after a bar, where shown).

C[C@@H](NCCCn1cnc2c(OCc3ccccc3)ncnc21)c1cccc2ccccc12	TRPM1 prom inh 68.8, Peg3 prom inh-1 91.9 | Peg3 prom inh-2 86.2
COc1ccc(S(=O)(=O)N2c3ccccc3OCC2c2ccccc2)cc1 (configuration not stated)	Peg3 prom inh-1 50.1 | Peg3 prom inh-2 45.7
COc1ccccc1CN1CC(C(=O)N2CCC(C(=O)c3ccccc3)CC2)CCC1=O (configuration not stated)	none
CCCCCCOc1ccc(/C(C)=N/NC2=NCCN2)cc1	Peg3 prom inh-1 108.0 | Peg3 prom inh-2 97.9
CN(C)CC1CCC/C(=C\c2ccc(OC(=O)/C=C/c3ccccc3)cc2)C1=O (configuration not stated)	TRPM1 prom inh 68.5, Peg3 prom inh-1 100.9 | Peg3 prom inh-2 99.7
[O-]C(=C(C(=S)Nc1cccc2ccccc12)[n+]1ccccc1)c1ccc2c(c1)OCCO2	HIF-2a block 72.2, Peg3 prom inh-1 53.8 | Peg3 prom inh-2 inactive
Cc1cc(Br)cn2c(Cc3ccsc3)c(-c3cccc(Br)c3)nc12	none (no result: TRPM1 prom inh, EBV LMP1 NFkB, CF NFkB inh, Peg3 prom inh-1, KKLEB cytotox)
Cc1ccc(N2CC(C(=O)Nc3nccs3)CC2=O)cc1Cl (configuration not stated)	Peg3 prom inh-1 89.7 | Peg3 prom inh-2 94.2
COc1ccc(Br)cc1C(=O)Nc1ccc(NC(=O)c2ccco2)cc1	none
C/C(=N\NC(=O)c1ccncc1)c1cccs1	none
COc1c(Cl)cnn(-c2ccc(C)cc2)c1=O	none
COc1ccc(N2C(=O)N3[C@H](c4ccc(Br)cc4)[C@@H]4C(=O)N(C(C)(C)C)C(=O)[C@@H]4[C@]3(Cc3ccccc3)C2=O)cc1	none
COCCn1c(N)c(N(Cc2ccccc2)C(=O)C(C)Oc2ccc(Br)cc2)c(=O)[nH]c1=O (configuration not stated)	none (no result: TRPM1 prom inh)
COc1ccc(-n2c(O)c(/C=N/Nc3nc(C)cc(C)n3)c3ccccc3c2=O)cc1OC	Peg3 prom inh-1 56.3 | Peg3 prom inh-2 44.9
Cc1ccccc1C(=O)N1[C@@H](C(C)C)COc2cc(Br)ccc2S1(=O)=O	none
COc1cc(Nc2c3ccccc3nc3ccccc23)cc(OC)c1OC	HIF-2a block 46.2, TRPM1 prom inh inconclusive, Peg3 prom inh-1 107.5 | Peg3 prom inh-2 99.1
Brc1ccc(N/N=C(/N=Nc2nn[nH]n2)c2ccccc2)cc1	TRPM1 prom inh 67.0, EBV LMP1 NFkB 58.3, Peg3 prom inh-1 70.4 | Peg3 prom inh-2 63.8
O=C(Nc1ncc([N+](=O)[O-])s1)c1ccc2c(c1)OCO2	HIF-2a block 61.0, TRPM1 prom inh 64.7, EBV LMP1 NFkB 55.1, Peg3 prom inh-1 70.2 | Peg3 prom inh-2 63.9
COc1cccc(-c2coc3c(C)c4oc(=O)c(CCC(=O)O)c(C)c4cc23)c1	none
CCc1nc(N=Nc2c(O)[nH]c3ccccc23)c2c3c(sc2n1)CCC3	Peg3 prom inh-1 85.1 | Peg3 prom inh-2 inactive
Cc1ccc(-c2cc3c(N=O)c4ccccc4c-3n[nH]2)cc1	HIF-2a block 68.0, TRPM1 prom inh 74.0, EBV LMP1 NFkB 63.1, Peg3 prom inh-1 59.4, KKLEB cytotox -81.2 | Peg3 prom inh-2 69.2
Cc1ccc(-c2nc(N/N=C/c3cccc([N+](=O)[O-])c3)c3ccccc3n2)cc1	none
Cc1cccc2c(SCC(N)=O)nc(-c3ccccc3)nc12	Peg3 prom inh-1 50.9 | Peg3 prom inh-2 inactive
O=C(CN1C(=O)NC(c2ccccc2)(c2ccccc2)C1=O)NCc1ccccc1	none
O=C1/C(=C/c2ccccc2Cl)SC(=S)N1CCCC(=O)N(CCO)c1ccccc1	HIF-2a block 70.8, Peg3 prom inh-1 66.7 | Peg3 prom inh-2 90.9
O[C@@H]1CN(Cc2cccs2)[C@@H](c2ccccc2)C[C@H]1n1cc(-c2ccc(F)cc2)nn1	none (no result: TRPM1 prom inh)
COc1cccc(Nc2nc(C(C)N)cs2)n1 (configuration not stated)	none (no result: TRPM1 prom inh, EBV LMP1 NFkB)
O=C(NCc1ccccc1)c1cc(C2CCCCN2C(=O)c2ccc3c(c2)CCO3)on1 (configuration not stated)	none (no result: TRPM1 prom inh, EBV LMP1 NFkB)
O=C1/C(=C\c2cccc(O)c2O)SC(=S)N1Cc1ccccc1	Peg3 prom inh-1 65.8 | Peg3 prom inh-2 61.5
COc1ccc(NC(=O)Nc2nc(C(N)C3CCCCC3)cs2)cc1 (configuration not stated)	Peg3 prom inh-1 54.4 (no result: TRPM1 prom inh, EBV LMP1 NFkB) | Peg3 prom inh-2 71.4
CN(C)c1ccc(-c2nc3ccccn3c2/N=C/c2ccc(Br)cc2)cc1	Peg3 prom inh-1 54.1 | Peg3 prom inh-2 40.9
CC(C)c1ccc(NC(=O)Nc2nc(C(C)N)cs2)cc1 (configuration not stated)	Peg3 prom inh-1 85.6 (no result: TRPM1 prom inh, EBV LMP1 NFkB) | Peg3 prom inh-2 90.2
Cc1c(CCC(=O)N[C@@H](C)C(=O)O)c(=O)oc2cc3occ(-c4ccccc4)c3cc12	none
O=C1c2ccccc2C(=O)N1C1C(=O)N2CCSC12C(=O)OCc1ccccc1 (configuration not stated)	none
COc1cccc(-c2cnc3cccnn23)c1	none (no result: TRPM1 prom inh, EBV LMP1 NFkB)
CCCCNc1c(-c2ccc(SC3CCCCC3)c(OC)c2)nc2ccc(C)cn12	none
c1ccc(CCCNCCCn2cnc3c(OCc4ccccc4)ncnc32)cc1	TRPM1 prom inh 77.9, Peg3 prom inh-1 56.1 | Peg3 prom inh-2 83.3
CN(C)CCNc1ncnc2c1ncn2[C@H]1CN(Cc2ccc(-c3ccccc3)cc2)C[C@@H](CO)O1	Peg3 prom inh-1 79.9 (no result: TRPM1 prom inh, EBV LMP1 NFkB) | Peg3 prom inh-2 74.8
COc1ccc2nc3n(c(=O)c2c1)-c1cc2ccccc2cc1C(=O)NC3Cc1ccc(O)cc1 (configuration not stated)	Peg3 prom inh-1 78.0 (no result: TRPM1 prom inh) | Peg3 prom inh-2 86.2
CCCCC1(Br)C(=O)N(c2ccccc2)N(c2ccccc2)C1=O	none (no result: TRPM1 prom inh)
CCCNC(=O)C1(C)CCN(Cc2ccc3ccccc3c2Br)C1 (configuration not stated)	none (no result: TRPM1 prom inh, EBV LMP1 NFkB)
CCCCCCC=C1CCC(CN2CCCC2)C1=O (configuration not stated)	Peg3 prom inh-1 101.5 (no result: TRPM1 prom inh, EBV LMP1 NFkB) | Peg3 prom inh-2 76.6
CN(C)CCc1cc2c(c3c1ccc1ccccc13)OCO2	Peg3 prom inh-1 93.2 | Peg3 prom inh-2 92.9
O=C(C=Cc1ccccn1)c1ccccc1	TRPM1 prom inh 70.2, Peg3 prom inh-1 100.7 | Peg3 prom inh-2 86.8
O=C(OC1C2C=CC1C1C(=O)NC21)c1ccccc1 (configuration not stated)	none (no result: TRPM1 prom inh)
